Source: PubChem BioAssay (NCATS)
“And” between values parts separate entries of the source, which are not always exact repeats. Equal values may be shown once. Records with an inconclusive call do not appear. A call without a number means that no potency is given here. The source holds several records for some structures; these can differ, active in one and inactive in another. The source made the active and inactive calls. Unless noted, calls follow the shape of the dose curve; as a rule, active = well fitted curve in the direction sought with a large enough effect; inconclusive = small, poorly fitted or top-dose-only effect, or another doubt; inactive = no such curve, though single readings can be large; an effect the other way counts as inactive or inconclusive.

Assays:
[1] = Validation qHTS assay for inhibitors of Activation Induced Cytidine Deaminase (AID): UDG Counterscreen signal (AID 1347427)
Summary of the method: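 Counterscreen read of UDG activity (2 U/mL, 4/3x) in the FRET deamination format with AID (1 uM, 4/3x), DJC20/DJC23 substrates (250 nM, 4x), 4 h at room temperature. NaOH stop, fluorescence at 560 ex/665 em.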

[2] = target: Single-stranded DNA cytosine deaminase (Homo sapiens) (UniProt Q9GZX7); assay: Validation qHTS assay for inhibitors of Activation Induced Cytidine Deaminase (AID): AID signal (AID 1347429)
Summary of the method: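 AID and UDG were combined and compounds added at final up to 114 uM, then DJC20/DJC23 FRET substrate was added for 4 hr at room temperature. NaOH was then added for 30 min before fluorescence was read at 540/590 nm.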

[3] = Primary qHTS for inhibitors of La Crosse Virus (LACV) - induced cell death in SH-SY5Y cells (AID 1508616);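 also: top concentration of the series differs between compounds; higher means more rescue of cells from virus-induced death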
Summary of the method: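 Luminescent ATP readout (ATPLite 1step, 5 min room temperature) measured rescue from LACV-induced death after 6 days of infection at 0.01 MOI; normalized to infected DMSO wells and uninfected DMSO wells.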

[4] = target: Calcium and integrin-binding protein 1 (Homo sapiens) (UniProt Q99828); assay: Validation qHTS for Identification of Calcium Integrin Binding protein 1 (CIB1) Competitor (AID 1508618)
Summary of the method: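 In this qHTS validation, the LOPAC set (up to 114 uM) was tested for blocking CIB1 binding to a fluorescein-tagged alphaIIb peptide, with FP detection at 480/540 nm.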

[5] = target: Calcium and integrin-binding protein 1 (Homo sapiens) (UniProt Q99828); assay: Primary qHTS for Identification of Calcium Integrin Binding Protein 1 (CIB1) Competitor (AID 1508620);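 also: GST tagged CIB1 binding a fluorescein labelled alphaIIb integrin peptide tracer; top concentration of the series differs between compounds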
Summary of the method: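 Fluorescence polarization competition: GST-tagged CIB1 (1 uM final) preincubated with compound 15 min at room temperature, then FITC-labelled alphaIIb peptide (100 nM final) added. After 15 min at room temperature, polarization read at Ex 480/Em 540.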

Papain (Carica papaya) = Papain (Carica papaya) (UniProt P00784); assay: Primary qHTS assay for inhibitors of the protease papain (AID 1645873);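 also: papain turnover of Z-FR-AMC read as the AMC fluorescence gain over 10 min; series mostly up to about 50 µM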
[6] = Primary qHTS for inhibitors of nuclear receptor binding SET domain protein 2 (NSD2) in an isogenic RCH-ACV NSD2 p.E1099K mutant (9B) (AID 1645876); also: nearly all actives have a fitted effect of over 70% in size; also: potency is read from the fitted curve at half-maximal effect
[7] = Primary qHTS for inhibitors of nuclear receptor binding SET domain protein 2 (NSD2) in an RCH-ACV wild type WT cells (2C) (AID 1645877); also: nearly all actives have a fitted effect of over 70% in size; also: potency is read from the fitted curve at half-maximal effect
[8] = Primary qHTS for small molecule stabilizers of the endoplasmic reticulum resident proteome: Secreted ER Calcium Modulated Protein (SERCaMP) assay (AID 1508630)
Summary of the method: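 GLuc-SERCaMP-expressing SH-SY5Y cells, pretreated 16 h with compound, are challenged with thapsigargin to empty ER calcium stores; after 4 h, coelenterazine is added directly to the medium and luminescence is imaged.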

[9] = A High-Content qHTS Against Drug Library for the Identification of Small Molecules that Inhibit DYT1 Early Onset Primary Dystonia-Associated Cell Pathology (AID 1645839; calls by dose curve; also: series mostly up to about 46 µM)
Summary of the method: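 Flp-In T-REx 293 cells with tetracycline-inducible EGFP-delE hTOR1A (WT EGFP-hTOR1A as reference), 800 cells/well; compound added with tetracycline, 48 h at 37 C. Fixed, permeabilized cells imaged; %pathology (punctate TorsinA) primary, cell count counterscreen.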

[10] = target: Cytochrome P450 2D6 (Homo sapiens) (UniProt P10635); assay: Cytochrome P450 family 2 subfamily D member 6 (CYP2D6) small molecule antagonists: luciferase biochemical (cell-free) qHTS assay (AID 1645840; active = well fitted curve in the direction sought with a large enough effect in the repeat runs; an effect the other way counts as inactive or inconclusive; also: series mostly up to about 57 µM; nearly all actives have a fitted effect of over 55% in size)
Summary of the method: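 P450-Glo luminescent screen: recombinant CYP2D6 enzyme–proluciferin substrate mix preincubated with compound 10 min at room temperature, then NADPH regeneration added for 1 h at room temperature. Detection reagent added for 20 min; luciferin light read as relative luminescence units.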

[11] = target: Cytochrome P450 2C9 (Homo sapiens) (UniProt P11712); assay: Cytochrome P450 family 2 subfamily C member 9 (CYP2C9) small molecule antagonists: luciferase biochemical (cell-free) qHTS assay (AID 1645842; active = well fitted curve in the direction sought with a large enough effect in the repeat runs; an effect the other way counts as inactive or inconclusive; also: nearly all actives have a fitted effect of over 55% in size; also: potency is read from the fitted curve at half-maximal effect)
Summary of the method: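 Luminescence, after 20 min with luciferin detection reagent, reflected CYP2C9 turnover during a 1 h NADPH-driven reaction at 37C. Enzyme-substrate mix contained 0.4% bovine serum albumin and was preincubated with compound 10 min at room temperature.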

[12] = Counterscreen qHTS for small molecule stabilizers of the endoplasmic reticulum resident proteome: GLuc-NoTag assay (AID 1508627);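 also: SH-SY5Y cells given compound then 100 nM thapsigargin to empty ER calcium; series mostly up to about 76 µM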
Summary of the method: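 SH-SY5Y cells stably expressing constitutively secreted GLuc without SERCaMP tag, exposed to compound for 19 hr, then to 100 nM thapsigargin for 4 hr at 37C. Medium luciferase was read by coelenterazine luminescence without lysis.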

[13] = Confirmatory qHTS for small molecule stabilizers of the endoplasmic reticulum resident proteome: Secreted ER Calcium Modulated Protein (SERCaMP) assay (AID 1508628);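 also: SH-SY5Y cells given compound 16 h then thapsigargin 100 nM for 4 h; series mostly up to about 76 µM; nearly all actives have a fitted effect of over 40% in size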
Summary of the method: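 We seeded SH-SY5Y-GLuc-SERCaMP cells, added compounds (three concentrations in the primary run, eleven up to 76.6 uM in confirmation), incubated 16 h, depleted ER calcium with thapsigargin, and read luciferase 4 h later.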

Single-stranded DNA cytosine deaminase (Homo sapiens), sequence (Q9GZX7 whole entry, looked up): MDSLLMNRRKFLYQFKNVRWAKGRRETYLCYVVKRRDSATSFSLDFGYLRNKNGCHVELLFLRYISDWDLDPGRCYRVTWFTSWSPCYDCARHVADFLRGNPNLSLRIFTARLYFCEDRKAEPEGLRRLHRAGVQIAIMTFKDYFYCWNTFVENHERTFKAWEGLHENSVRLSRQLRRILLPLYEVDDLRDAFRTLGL
Calcium and integrin-binding protein 1 (Homo sapiens), sequence (Q99828 whole entry, looked up): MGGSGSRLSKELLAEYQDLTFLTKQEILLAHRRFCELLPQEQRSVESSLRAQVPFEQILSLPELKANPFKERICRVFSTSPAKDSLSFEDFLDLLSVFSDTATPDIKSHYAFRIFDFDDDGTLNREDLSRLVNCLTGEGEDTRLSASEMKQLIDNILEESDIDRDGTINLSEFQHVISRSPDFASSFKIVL
Papain (Carica papaya), sequence (P00784 whole entry, looked up, the tested form may be a part): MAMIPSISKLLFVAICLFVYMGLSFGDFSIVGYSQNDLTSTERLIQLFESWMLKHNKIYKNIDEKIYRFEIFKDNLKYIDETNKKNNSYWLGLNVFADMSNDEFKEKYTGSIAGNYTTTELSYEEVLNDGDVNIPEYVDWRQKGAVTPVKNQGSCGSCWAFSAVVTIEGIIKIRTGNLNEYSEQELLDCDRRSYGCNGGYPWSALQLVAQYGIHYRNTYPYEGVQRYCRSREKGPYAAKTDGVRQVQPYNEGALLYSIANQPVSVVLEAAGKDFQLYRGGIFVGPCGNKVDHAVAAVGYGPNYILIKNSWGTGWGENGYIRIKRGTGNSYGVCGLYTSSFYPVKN
Cytochrome P450 2C9 (Homo sapiens), sequence (P11712 whole entry, looked up): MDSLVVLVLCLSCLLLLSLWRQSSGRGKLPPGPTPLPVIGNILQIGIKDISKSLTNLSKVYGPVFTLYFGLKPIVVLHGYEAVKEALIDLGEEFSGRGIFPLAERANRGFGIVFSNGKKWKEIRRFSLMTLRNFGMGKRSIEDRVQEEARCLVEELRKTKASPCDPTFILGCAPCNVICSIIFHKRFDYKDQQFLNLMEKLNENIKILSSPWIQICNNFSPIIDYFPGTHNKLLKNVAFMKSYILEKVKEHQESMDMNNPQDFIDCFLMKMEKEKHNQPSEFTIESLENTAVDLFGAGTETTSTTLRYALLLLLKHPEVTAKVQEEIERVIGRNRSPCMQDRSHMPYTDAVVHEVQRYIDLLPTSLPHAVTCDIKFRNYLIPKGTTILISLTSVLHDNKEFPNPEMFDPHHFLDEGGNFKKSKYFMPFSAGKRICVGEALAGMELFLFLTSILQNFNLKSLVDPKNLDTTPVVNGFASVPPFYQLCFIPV
Cytochrome P450 2D6 (Homo sapiens), sequence (P10635 whole entry, looked up): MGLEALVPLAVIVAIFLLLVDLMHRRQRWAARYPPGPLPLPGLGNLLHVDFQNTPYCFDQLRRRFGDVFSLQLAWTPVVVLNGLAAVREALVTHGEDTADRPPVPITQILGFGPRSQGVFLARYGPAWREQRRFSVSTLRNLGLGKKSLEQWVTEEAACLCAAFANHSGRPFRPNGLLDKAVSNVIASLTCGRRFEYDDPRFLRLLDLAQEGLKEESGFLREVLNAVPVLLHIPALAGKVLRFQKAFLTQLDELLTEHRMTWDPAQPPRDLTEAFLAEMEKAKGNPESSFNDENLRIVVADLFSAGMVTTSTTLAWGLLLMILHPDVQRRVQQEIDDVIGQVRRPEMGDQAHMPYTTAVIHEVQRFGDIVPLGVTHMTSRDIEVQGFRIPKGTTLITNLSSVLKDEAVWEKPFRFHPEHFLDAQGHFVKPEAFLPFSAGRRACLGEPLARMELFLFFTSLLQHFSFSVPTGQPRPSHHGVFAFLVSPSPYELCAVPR

Structure (SMILES) | outcome [1] | Potency [2] | outcome [3] | outcome [4] | Potency [5] | outcome (Papain (Carica papaya)) | Potency [6] | Potency [7] | Potency [8] | Potency [9] | Potency [10] | Potency [11] | Potency [12] | Potency [13]
COc1cccc(-c2cc(=O)c3ccccc3o2)c1N | inactive | inactive | inactive | inactive | inactive | inactive | inactive | inactive |  |  |  |  |  | 
NCCS | inactive | inactive | inactive | inactive | inactive | inactive | inactive | inactive | inactive | inactive | inactive | inactive |  | 
Clc1ccc(C(c2ccc(Cl)cc2)n2cc[n+](CC(OCc3ccc(Cl)cc3Cl)c3ccc(Cl)cc3Cl)c2)cc1 (stereo not drawn) | inactive | inactive | inactive | inactive | inactive | inactive | 5.25 µM (active) | 5.25 µM (active) |  |  |  |  |  | 
CC(=O)O[C@]1(C(C)=O)CC[C@H]2[C@@H]3C=C(Cl)C4=CC(=O)[C@@H]5C[C@@H]5[C@]4(C)[C@H]3CC[C@@]21C | inactive | inactive | inactive | inactive | inactive |  |  | inactive | inactive | inactive |  | 9.77 µM (active) |  | 
CN(C)CCC(c1ccccc1)c1ccccn1 (stereo not drawn) | inactive | inactive | inactive | inactive | inactive | inactive | inactive | inactive | inactive | inactive |  | inactive | inactive | inactive
CC(=O)CCCCn1c(=O)c2c(ncn2C)n(C)c1=O | inactive | inactive | inactive |  |  | inactive | inactive | inactive |  | inactive | inactive | inactive |  | 
Clc1ccc(Cn2c(CN3CCCC3)nc3ccccc32)cc1 | inactive | inactive | inactive | inactive |  | inactive |  | inactive and 18.6 µM (active) | inactive | inactive |  | 12.3 µM (active) |  | 
